Targets with a hit are over-represented here; the source holds about 7,900 in all. About 0.6% of all pairs of compound and target were hits.
Assays:
Assay in all cases: log2 fold change, soluble protein after heating vs DMSO (PISA); higher = thermal stabilisation; K562 cells, 10 uM, 30 min; active = over 0.2 and 3.5 SD of the protein, either way, in both replicates (recomputed)
erlotinib = compound: C#Cc1cccc(Nc2ncnc3cc(OCCOC)c(OCCOC)cc23)c1 [erlotinib]
Method in brief: (§1)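 Aliquots of K562 cells (2×10^6 cells/mL) treated with 10 μM compound for 30 min were heated for 3 min over 48°C-58°C. After pooling and extraction in PBS with 0.5% NP-40 at 4°C, soluble protein from a 21,000xg, 90 min spin was quantified by TMTpro 16plex LC-MS/MS with channel sums equalised. Thermal stability is expressed against control samples, from duplicates, as a log2 fold change.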

[1] = compound: C/C(=N\NC(=O)C1=CC(=CC=C1)S(=O)(=O)N2CCOCC2)/C3=C(C=CC(=C3)Cl)O
Method in brief: as §1

[2] = compound: C1=CC(=C(C=C1Cl)C2=NC3=NC=CN=C3C(=N2)NC4=CC=NC=C4)F
Method in brief: as §1

[3] = compound: C1=CC(=CC=C1C2=NC3=C(N2)C=C(C=C3)C(=O)N)OC4=CC=C(C=C4)Cl
Method in brief: as §1

[4] = compound: C1=CC2=C(C=CC(=C2)/C=C\3/C(=O)NC(=NCC4=CC=CS4)S3)N=C1
Method in brief: as §1

[5] = compound: C1=CC2=NC=CN=C2C=C1/C=C/3\C(=O)NC(=O)S3
Method in brief: as §1

[6] = compound: C1=CC=C(C=C1)C2=NC(=C(N2)C3=CC=NC=C3)C4=CC(=C(C=C4)Cl)O
Method in brief: as §1

[7] = compound: C1=CC=C2C(=C1)C3=NNC4=CC=CC(=C43)C2=O
Method in brief: as §1

[8] = compound: C1CCN(C1)C(=O)NC2=CC=CC(=C2)NC3=NC=C(C(=N3)NCCC4=CN=CN4)Br
Method in brief: as §1

[9] = compound: C1CN(CCC1(CC2=CC=C(C=C2)Cl)N)C3=NC=NC4=C3C=CN4
Method in brief: as §1

Measured: log2 fold change

TPM2 (UniProt P07951)
inactive: erlotinib -0.05 | [1] 0.009 | [2] 0.417 | [3] 0.021 | [4] -0.146 | [5] 0.025 | [6] 0.102 | [7] 0.02 | [8] -0.069 | [9] 0.101

TRAM1 (UniProt Q15629)
inactive: erlotinib 0.059 | [1] 0.016 | [2] -0.028 | [3] -0.088 | [4] 0.015 | [5] 0.065 | [6] 0.144 | [7] -0.151 | [8] 0.105 | [9] 0

WASHC2C, A0A096LPC5
inactive: erlotinib 0.095 | [1] -0.224 | [2] -0.016 | [3] -0.006 | [4] 0.204 | [5] 0.113 | [6] 0.111 | [7] -0.071 | [8] -0.069 | [9] 0.08

TOP2A isoform 4 (UniProt P11388)
inactive: erlotinib 0.008 | [1] -0.124 | [2] -0.429 | [3] 0.094 | [4] -0.061 | [5] 0.23 | [6] 0.077 | [7] 0.053 | [8] 0.073 | [9] -0.219

UTP3 (UniProt Q9NQZ2)
Chain of UniProt Q9NQZ2 (Q9NQZ2 whole entry, looked up): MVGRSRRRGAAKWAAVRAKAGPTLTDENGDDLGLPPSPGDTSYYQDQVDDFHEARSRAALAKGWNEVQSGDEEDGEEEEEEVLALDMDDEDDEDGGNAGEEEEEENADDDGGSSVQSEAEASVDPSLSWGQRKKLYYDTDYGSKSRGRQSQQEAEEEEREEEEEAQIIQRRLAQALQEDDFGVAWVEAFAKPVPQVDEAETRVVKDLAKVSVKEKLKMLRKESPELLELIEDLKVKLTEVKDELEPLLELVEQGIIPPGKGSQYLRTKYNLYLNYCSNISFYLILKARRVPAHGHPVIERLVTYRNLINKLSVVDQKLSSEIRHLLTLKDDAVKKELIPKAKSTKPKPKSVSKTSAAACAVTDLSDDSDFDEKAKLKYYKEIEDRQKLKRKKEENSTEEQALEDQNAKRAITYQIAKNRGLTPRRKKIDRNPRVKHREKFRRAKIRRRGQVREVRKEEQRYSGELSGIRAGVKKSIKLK
inactive: erlotinib -0.098 | [1] -0.076 | [2] -0.748 | [3] 0.063 | [4] -0.068 | [5] 0 | [6] -0.255 | [7] -0.004 | [8] 0.006 | [9] -0.203

TNFRSF8 (UniProt P28908)
inactive: erlotinib 0.009 | [1] 0.017 | [2] -0.015 | [3] 0.006 | [4] -0.109 | [5] 0.024 | [6] -0.062 | [7] -0.061 | [8] -0.046 | [9] 0.05

TMEM41A (UniProt Q96HV5)
Chain of UniProt Q96HV5 (Q96HV5 whole entry, looked up): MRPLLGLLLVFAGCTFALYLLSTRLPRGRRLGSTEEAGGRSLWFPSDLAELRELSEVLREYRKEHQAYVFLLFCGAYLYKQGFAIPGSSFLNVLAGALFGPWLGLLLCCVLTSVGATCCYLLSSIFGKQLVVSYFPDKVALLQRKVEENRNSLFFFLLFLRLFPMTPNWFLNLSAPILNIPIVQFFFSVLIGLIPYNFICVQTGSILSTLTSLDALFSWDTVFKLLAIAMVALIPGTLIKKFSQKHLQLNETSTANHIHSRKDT
inactive: erlotinib 0.013 | [1] 0.046 | [2] -0.02 | [3] -0.014 | [4] 0.024 | [5] 0.037 | [6] -0.04 | [7] 0.013 | [8] -0.069 | [9] 0.033

TPR (UniProt P12270)
inactive: erlotinib -0.113 | [1] 0.023 | [2] -0.001 | [3] -0.011 | [4] -0.098 | [5] 0.174 | [6] -0.104 | [7] -0.118 | [8] 0 | [9] -0.142

VTI1B (UniProt Q9UEU0)
Chain of UniProt Q9UEU0 (Q9UEU0 whole entry, looked up): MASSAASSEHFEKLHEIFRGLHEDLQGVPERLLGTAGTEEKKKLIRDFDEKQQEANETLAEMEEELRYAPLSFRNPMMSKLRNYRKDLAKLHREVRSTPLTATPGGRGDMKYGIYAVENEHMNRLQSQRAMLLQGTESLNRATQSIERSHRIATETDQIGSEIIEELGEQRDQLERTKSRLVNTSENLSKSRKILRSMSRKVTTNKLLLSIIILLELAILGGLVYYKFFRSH
inactive: erlotinib 0.011 | [1] -0.008 | [2] -0.023 | [3] -0.02 | [4] 0 | [5] 0.03 | [6] -0.055 | [7] -0.036 | [8] 0.022 | [9] 0.046

TMEM120A (UniProt Q9BXJ8)
Chain of UniProt Q9BXJ8 (Q9BXJ8 whole entry, looked up): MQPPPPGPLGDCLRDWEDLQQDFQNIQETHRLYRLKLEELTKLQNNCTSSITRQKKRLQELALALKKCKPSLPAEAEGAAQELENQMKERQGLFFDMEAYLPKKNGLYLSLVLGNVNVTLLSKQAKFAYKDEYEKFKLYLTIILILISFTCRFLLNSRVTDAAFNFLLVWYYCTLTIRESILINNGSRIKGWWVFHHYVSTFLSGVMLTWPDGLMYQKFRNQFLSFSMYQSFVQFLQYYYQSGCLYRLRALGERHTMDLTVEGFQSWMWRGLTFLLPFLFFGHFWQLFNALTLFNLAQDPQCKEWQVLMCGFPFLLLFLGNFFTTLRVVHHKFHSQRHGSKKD
inactive: erlotinib -0.036 | [1] 0.109 | [2] 0.174 | [3] 0.053 | [4] 0 | [5] 0.236 | [6] -0.02 | [7] -0.036 | [8] -0.071 | [9] 0.1

WEE1 (UniProt P30291)
Chain of UniProt P30291 (P30291 whole entry, looked up): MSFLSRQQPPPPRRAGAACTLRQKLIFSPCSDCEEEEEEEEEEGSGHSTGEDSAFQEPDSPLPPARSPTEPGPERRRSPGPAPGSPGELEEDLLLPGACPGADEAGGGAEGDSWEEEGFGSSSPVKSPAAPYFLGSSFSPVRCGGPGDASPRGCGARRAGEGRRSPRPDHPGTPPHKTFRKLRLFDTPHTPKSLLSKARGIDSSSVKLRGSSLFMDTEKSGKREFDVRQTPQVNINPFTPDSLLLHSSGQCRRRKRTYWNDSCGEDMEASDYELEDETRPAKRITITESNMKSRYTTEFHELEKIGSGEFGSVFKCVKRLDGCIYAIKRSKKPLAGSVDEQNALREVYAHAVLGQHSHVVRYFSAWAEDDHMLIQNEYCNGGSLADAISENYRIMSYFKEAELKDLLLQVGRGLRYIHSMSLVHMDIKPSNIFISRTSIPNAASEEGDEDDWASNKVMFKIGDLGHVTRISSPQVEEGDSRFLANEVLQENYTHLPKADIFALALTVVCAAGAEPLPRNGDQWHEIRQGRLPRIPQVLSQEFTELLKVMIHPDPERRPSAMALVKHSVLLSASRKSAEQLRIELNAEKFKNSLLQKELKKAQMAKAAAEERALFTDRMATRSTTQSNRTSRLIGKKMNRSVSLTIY
inactive: erlotinib 0.029 | [1] -0.06 | [2] -0.081 | [3] 0.047 | [4] -0.206 | [5] 0.249 | [6] -0.177 | [7] 0.037 | [8] -0.085 | [9] -0.239

TSFM (UniProt P43897)
inactive: erlotinib 0.037 | [1] -0.004 | [2] 0.302 | [3] -0.206 | [4] 0.189 | [5] 0.044 | [6] 0.11 | [7] -0.069 | [8] -0.016 | [9] 0.095

UGGT1 (UniProt Q9NYU2)
Chain of UniProt Q9NYU2 (Q9NYU2 whole entry, looked up): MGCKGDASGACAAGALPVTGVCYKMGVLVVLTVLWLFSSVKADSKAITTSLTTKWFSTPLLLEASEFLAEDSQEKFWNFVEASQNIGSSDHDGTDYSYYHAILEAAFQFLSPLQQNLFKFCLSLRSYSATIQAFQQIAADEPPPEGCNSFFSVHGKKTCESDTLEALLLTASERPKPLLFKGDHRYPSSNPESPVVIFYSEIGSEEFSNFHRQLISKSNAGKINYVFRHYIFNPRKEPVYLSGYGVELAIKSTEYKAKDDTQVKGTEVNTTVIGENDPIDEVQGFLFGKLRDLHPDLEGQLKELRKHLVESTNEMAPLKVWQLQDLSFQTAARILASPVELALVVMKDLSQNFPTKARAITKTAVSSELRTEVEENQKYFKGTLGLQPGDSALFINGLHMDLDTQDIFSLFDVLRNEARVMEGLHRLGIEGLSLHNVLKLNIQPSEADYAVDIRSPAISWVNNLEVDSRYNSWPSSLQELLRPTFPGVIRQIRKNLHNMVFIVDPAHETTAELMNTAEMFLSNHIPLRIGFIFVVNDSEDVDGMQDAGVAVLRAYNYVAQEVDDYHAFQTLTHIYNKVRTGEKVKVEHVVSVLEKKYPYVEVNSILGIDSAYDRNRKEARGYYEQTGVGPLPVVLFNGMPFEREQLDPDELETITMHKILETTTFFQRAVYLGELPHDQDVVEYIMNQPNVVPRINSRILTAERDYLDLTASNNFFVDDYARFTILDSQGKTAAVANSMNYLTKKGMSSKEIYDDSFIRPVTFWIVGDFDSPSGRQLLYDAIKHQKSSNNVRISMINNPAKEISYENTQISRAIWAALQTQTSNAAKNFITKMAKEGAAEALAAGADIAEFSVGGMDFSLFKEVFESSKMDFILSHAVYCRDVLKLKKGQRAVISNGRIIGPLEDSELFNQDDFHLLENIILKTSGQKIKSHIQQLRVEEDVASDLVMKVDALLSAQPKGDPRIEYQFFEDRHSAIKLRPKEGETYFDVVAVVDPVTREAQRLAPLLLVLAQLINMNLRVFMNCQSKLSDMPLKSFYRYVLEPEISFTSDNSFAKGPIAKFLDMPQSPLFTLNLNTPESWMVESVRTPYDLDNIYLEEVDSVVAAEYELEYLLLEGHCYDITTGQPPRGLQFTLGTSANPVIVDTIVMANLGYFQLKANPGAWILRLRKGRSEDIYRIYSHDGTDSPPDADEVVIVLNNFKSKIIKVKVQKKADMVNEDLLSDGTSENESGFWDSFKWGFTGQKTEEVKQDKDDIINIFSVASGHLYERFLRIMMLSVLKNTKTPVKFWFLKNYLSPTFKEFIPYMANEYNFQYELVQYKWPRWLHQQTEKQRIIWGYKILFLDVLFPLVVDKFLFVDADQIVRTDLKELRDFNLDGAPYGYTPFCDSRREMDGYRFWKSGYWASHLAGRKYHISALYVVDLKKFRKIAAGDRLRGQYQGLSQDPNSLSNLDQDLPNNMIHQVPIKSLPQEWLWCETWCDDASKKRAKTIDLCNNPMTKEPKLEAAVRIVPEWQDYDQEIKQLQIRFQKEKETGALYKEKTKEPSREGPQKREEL
inactive: erlotinib -0.027 | [1] 0.016 | [2] 0.007 | [3] 0.007 | [4] 0.018 | [5] 0.014 | [6] -0.012 | [7] 0.019 | [8] -0.015 | [9] 0.005

TTC4 (UniProt O95801)
Chain of UniProt O95801 (O95801 whole entry, looked up): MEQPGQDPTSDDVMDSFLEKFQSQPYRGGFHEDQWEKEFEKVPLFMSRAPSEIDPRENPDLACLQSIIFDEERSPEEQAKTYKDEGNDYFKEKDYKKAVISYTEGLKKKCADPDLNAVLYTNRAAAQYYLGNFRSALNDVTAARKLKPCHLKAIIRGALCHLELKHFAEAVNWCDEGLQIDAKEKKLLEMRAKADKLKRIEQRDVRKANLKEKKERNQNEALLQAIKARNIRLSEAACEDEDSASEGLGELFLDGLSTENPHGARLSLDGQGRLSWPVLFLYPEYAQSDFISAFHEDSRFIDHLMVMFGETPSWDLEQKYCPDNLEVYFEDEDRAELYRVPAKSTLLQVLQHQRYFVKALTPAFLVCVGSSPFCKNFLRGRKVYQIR
inactive: erlotinib 0.094 | [1] 0.081 | [2] 0.016 | [3] 0.005 | [4] 0.061 | [5] -0.007 | [6] 0.081 | [7] 0.025 | [8] -0.057 | [9] -0.018

UBE4A isoform 2 (UniProt Q14139)
Chain of UniProt Q14139 (Q14139 whole entry, looked up): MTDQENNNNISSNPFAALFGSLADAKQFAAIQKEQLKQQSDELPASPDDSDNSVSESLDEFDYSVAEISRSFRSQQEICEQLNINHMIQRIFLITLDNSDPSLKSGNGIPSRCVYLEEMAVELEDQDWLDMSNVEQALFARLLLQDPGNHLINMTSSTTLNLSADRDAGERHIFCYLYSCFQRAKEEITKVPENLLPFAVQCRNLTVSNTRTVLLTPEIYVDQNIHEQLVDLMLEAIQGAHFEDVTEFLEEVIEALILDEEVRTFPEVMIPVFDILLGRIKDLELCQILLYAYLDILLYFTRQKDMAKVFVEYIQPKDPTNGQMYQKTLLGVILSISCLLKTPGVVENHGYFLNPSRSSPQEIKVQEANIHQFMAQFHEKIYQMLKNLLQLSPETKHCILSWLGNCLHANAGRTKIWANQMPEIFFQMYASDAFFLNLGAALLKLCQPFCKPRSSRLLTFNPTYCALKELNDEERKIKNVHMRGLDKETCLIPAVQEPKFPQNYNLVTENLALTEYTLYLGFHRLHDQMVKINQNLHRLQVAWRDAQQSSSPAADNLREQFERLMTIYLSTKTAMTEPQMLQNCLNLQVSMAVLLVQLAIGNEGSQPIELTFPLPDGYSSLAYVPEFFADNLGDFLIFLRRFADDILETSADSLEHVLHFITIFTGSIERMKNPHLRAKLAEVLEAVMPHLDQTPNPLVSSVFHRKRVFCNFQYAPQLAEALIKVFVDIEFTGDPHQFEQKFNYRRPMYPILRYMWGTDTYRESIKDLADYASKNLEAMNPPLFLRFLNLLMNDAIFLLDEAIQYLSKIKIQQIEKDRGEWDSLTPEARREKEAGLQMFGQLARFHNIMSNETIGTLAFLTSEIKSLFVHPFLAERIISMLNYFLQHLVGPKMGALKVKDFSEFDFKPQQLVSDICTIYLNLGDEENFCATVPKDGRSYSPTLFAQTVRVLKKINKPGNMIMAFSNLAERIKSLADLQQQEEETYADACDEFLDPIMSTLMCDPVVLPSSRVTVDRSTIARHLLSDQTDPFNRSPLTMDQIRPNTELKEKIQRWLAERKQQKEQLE
inactive: erlotinib 0.012 | [1] 0.148 | [2] 0.083 | [3] -0.11 | [4] 0.012 | [5] 0.083 | [6] -0.039 | [7] -0.301 | [8] -0.018 | [9] -0.132

Reference: the supplement of paper PMC10849652
